Shiga inhibitor = A qHTS for Small Molecule Inhibitors of Shiga Toxin; Vero cells, Shiga toxin protein synthesis inhibition reporter; inhibition, % at 38.7 µM; actives 9.2% (n = 290,000); AID 2315, 2010; in the data active = inhibition mostly above about 28%, no sharp cut-off; inactive = mostly below about 43%
MARV entry inh = qHTS for inhibitors of binding or entry into cells for Marburg Virus | Potency, µM (top dose mostly 37.8 µM), most hits filed as inhibitors | actives 1.8% (n = 300,000) | Marburg virus pseudotyped entry inhibition, cell reporter; calls by dose curve; tested in HEK293 cells
LASV entry inh = qHTS for Inhibitors of binding or entry into cells for Lassa Virus | Lassa virus pseudotype entry inhibition, cell reporter | Potency, µM (top dose mostly 37.9 µM), usual class: inhibitors | actives 1.2% (n = 300,000); calls by dose curve; tested in HEK293 cells; note: nearly all actives have a fitted effect of over 50% in size
CHX counter = Cycloheximide Counterscreen for Small Molecule Inhibitors of Shiga Toxin. max response, %. cell reporter, cycloheximide protein synthesis inhibition counterscreen. actives 12% (n = 300,000). AID 2314, 2010; in the data active = max response mostly above about 13%, no sharp cut-off; inactive = mostly below about 14%; note: read at 38.3 µM for the half of the compounds with a filed dose
Of the large screens only hits and unclear results are named; the others gave an inactive call. Compounds with a hit are over-represented: about 12% of the library has one in this group of screens.

Cc1ccc(S(=O)(=O)NCC(=O)N(CC(=O)NCC2CCCO2)Cc2ccc(Cl)cc2)cc1 (configuration not stated)	none
Cc1nn(-c2ccc(C(=O)O)cc2)c(N)c1-c1ccccc1	Shiga inhibitor 22.7, MARV entry inh inconclusive, CHX counter 28.1
O=C(Nc1ccccc1O)c1ccc(C(=O)c2ccccc2)o1	Shiga inhibitor 35, LASV entry inh inconclusive, CHX counter 27
CCC(=O)N1CCN(c2ccc(NC(=O)c3cccs3)cc2)CC1	Shiga inhibitor 68, CHX counter 15
Cc1cccc(OCC(=O)Nc2nnc(-c3ccco3)s2)c1	MARV entry inh inconclusive
CCOC(=O)N1CCN(S(=O)(=O)c2ccc(OC)c(C(=O)N3CCCCC3)c2)CC1	none
CCN1CCN(c2cc(C)c3cc(NC(=O)c4ccc(Br)o4)ccc3n2)CC1	MARV entry inh inconclusive, CHX counter 15
Cc1cc(C)c(Cn2c(=O)n(CCC(=O)NCc3ccc4c(c3)OCO4)c(=O)c3ccccc32)c(C)c1	none (no result: Shiga inhibitor, CHX counter)
CCCCCOc1ccc(Cn2ccnc2)cc1[N+](=O)[O-]	Shiga inhibitor 64
CN(C)c1ccc(/C=C2\SC(=O)N(CC(O)Cn3c4ccccc4c4ccccc43)C2=O)cc1 (configuration not stated)	MARV entry inh inconclusive
O=C(OCC(=O)N1CCCC1)c1ccccc1OCc1ccccc1	MARV entry inh inconclusive, CHX counter 21
COc1ccc(NC(=O)Cc2nc3ccccc3[nH]2)cc1	none
Cc1c(C(=O)Nc2cccnc2)oc2ccc(Br)cc12	Shiga inhibitor 75, MARV entry inh 5µM, LASV entry inh inconclusive, CHX counter 34
Cc1nc(CSc2nnc(N)s2)cs1	MARV entry inh inconclusive
COc1ccc(-c2nc(S(=O)(=O)c3ccc(C)cc3)c(NCc3ccccc3)o2)cc1	LASV entry inh inconclusive (no result: Shiga inhibitor, CHX counter)
N[C@H]1CCN(O)C1=O	none (no result: MARV entry inh, LASV entry inh)
Cc1cccc(N/C=C/C(=O)c2cccs2)c1C	Shiga inhibitor 74, MARV entry inh inconclusive, LASV entry inh inconclusive, CHX counter 49
CSc1cccc(N2CC(C(=O)Nc3cccc(S(=O)(=O)N4CCCC4)c3)CC2=O)c1 (configuration not stated)	MARV entry inh inconclusive (no result: Shiga inhibitor, CHX counter)
Cc1ccccc1OCC(=O)Nc1ccc2nc(SCc3ccccc3)sc2c1	none (no result: Shiga inhibitor, CHX counter)
Cc1cn2c(=O)cc(COC(=O)c3ccc(NC(=O)COc4ccc(C)c(C)c4)cc3)nc2s1	none (no result: Shiga inhibitor, MARV entry inh, CHX counter)
C=C1C(=O)OC2C=C(C)CCC=C(C)CCC12 (configuration not stated)	none (no result: MARV entry inh, LASV entry inh)
CC1CCN(C(=O)Cn2cnc3c(cnn3C(C)(C)C)c2=O)CC1	Shiga inhibitor 93, MARV entry inh inconclusive, LASV entry inh inconclusive, CHX counter 56
Cc1nc2c(c(=O)c3ccccc3n2C)c(=O)n1C1CCCCCC1	MARV entry inh inconclusive
Nc1nc(NCc2ccco2)nc(Nc2ccccc2)c1[N+](=O)[O-]	none
O=[N+]([O-])c1ccc(N/N=C/c2cccc(O)c2)cc1	Shiga inhibitor 113, MARV entry inh inconclusive, CHX counter 53
CN(C(=O)c1ccc2c(=O)n3c(nc2c1)CCCCC3)c1cccc(Cl)c1	CHX counter 17.5
CCOC(=O)C1CC(C)=C(C)CC1C(=O)O (configuration not stated)	none (no result: MARV entry inh, LASV entry inh)
CCc1ccc(NC(=O)CSc2nc(=O)n3cc(C)ccc3n2)cc1	none (no result: Shiga inhibitor, CHX counter)
Cc1cc(=O)[nH]c(SCC(=O)N2CCN(C(=O)c3ccco3)CC2)n1	none (no result: Shiga inhibitor, CHX counter)
Clc1ccccc1OCc1nnc(-c2ccccc2)o1	Shiga inhibitor 67, CHX counter 46
S=C(NCCCc1ccccc1)Nc1ccccc1	CHX counter 20
CNCCC[C@]12CC[C@H](C3=C1CCCC3)C1CCCCC12 (some centres not stated)	MARV entry inh 4.61µM (no result: Shiga inhibitor, LASV entry inh, CHX counter)
Cc1ccc(NC(=O)C(=O)NCC(c2cccnc2)N2CCN(Cc3ccccc3)CC2)cc1Cl (configuration not stated)	none (no result: Shiga inhibitor, MARV entry inh, CHX counter)
O=C(Cn1c(=O)[nH]c2ccccc2c1=O)N1CCN(Cc2ccc3c(c2)OCO3)CC1	none (no result: MARV entry inh, LASV entry inh)
CCCCNCCCOc1ccc(C)cc1Br	none (no result: MARV entry inh, LASV entry inh)
CC(C)(C)NC(=O)COC(=O)c1ccccc1NC(=O)c1ccco1	none
COc1ccc(OC)c(S(=O)(=O)N2CCC(C(=O)NCc3ccncc3)CC2)c1	none
CC(=O)c1cn(CCOc2ccc(F)cc2)c2ccccc12	CHX counter 12 (no result: Shiga inhibitor, MARV entry inh, LASV entry inh)
C=CCn1c(CNC(=O)c2ccco2)nnc1SCC(=O)c1ccccc1	CHX counter 12
Cc1ccc(C(C(=O)NC(C)(C)C)N(CCCN2CCOCC2)C(=O)c2ccc(-c3ccccc3)[nH]2)o1 (configuration not stated)	none
CCCOc1cccc(C(=O)Nc2ccc(Br)cc2F)c1	Shiga inhibitor 68, MARV entry inh inconclusive, CHX counter 42
Cc1ccc2c(c1)N=C(c1ccccc1)CC(C(Cl)Cl)=N2	Shiga inhibitor 83.9, MARV entry inh inconclusive, LASV entry inh inconclusive, CHX counter 37.3
CC(C)n1c(CN(C)c2ccccc2)nc2ccccc21	LASV entry inh inconclusive
CC1(C)CC(=O)C(C(N)=NC(=O)c2ccccc2)=C(O)C1	Shiga inhibitor 70, CHX counter 39
O=C1CSC(c2ccccn2)N1c1cccc(Cl)c1 (configuration not stated)	none
O=C(Nc1ccc(F)cc1F)NC1CC1	none
Cc1nn(-c2ccccc2)c(Cl)c1/C=N/N1CCN(c2ccccn2)CC1	none
COc1ccc(CN(C(=O)c2cc(=O)c3cc(C)cc(C)c3o2)C2CCS(=O)(=O)C2)cc1 (configuration not stated)	none (no result: MARV entry inh, LASV entry inh)
Cc1ccc(N(CC(=O)NCc2ccc(OC(C)C)cc2)S(=O)(=O)N(C)C)cc1	LASV entry inh 5µM (no result: Shiga inhibitor, MARV entry inh, CHX counter)
O=C(NCCc1ccccn1)C(F)(F)C(F)(F)C(F)(F)C(F)(F)C(F)(F)C(F)F	CHX counter 14.5
COc1ccc(-n2ncc3c(NCCN4CCOCC4)ncnc32)cc1	Shiga inhibitor 46.5, LASV entry inh inconclusive, CHX counter 34.0
O=C1NC(c2ccccn2)Nc2sc3c(c21)CCC3 (configuration not stated)	Shiga inhibitor 99, CHX counter 31
C=CCN(C)NC(=S)Nc1ccccc1	none
CCOc1cccc(/C(O)=C2/C(=O)C(=O)N(Cc3cccnc3)C2c2ccco2)c1 (configuration not stated)	CHX counter 22
Cc1cccc(Nc2nc(N)nc(CSC(=S)N3CCOCC3)n2)c1	MARV entry inh inconclusive, LASV entry inh inconclusive
COc1ccc(/C(N)=N/OC(=O)c2ccco2)cc1	MARV entry inh inconclusive, LASV entry inh 7.08µM
COc1ccc(C)cc1-n1nnnc1SCc1nc2ccccc2s1	Shiga inhibitor 129.0, MARV entry inh inconclusive, CHX counter 45.3
Cc1ccc(CNC(=O)CNC(=O)[C@@H]2Cc3ccccc3CN2C(=O)OC(C)(C)C)cc1	MARV entry inh inconclusive
N/C(=N\OC(=O)c1ccco1)c1ccc(Br)cc1	Shiga inhibitor 95.0, CHX counter 38.7
CCOc1ccc(N(CC(=O)NCc2ccccc2C)S(C)(=O)=O)cc1	Shiga inhibitor 68, CHX counter 42 (no result: MARV entry inh, LASV entry inh)
O=C(O)C1CC=CCC1C(=O)Nc1ccc(S(=O)(=O)N2CCCc3ccccc32)cc1 (configuration not stated)	MARV entry inh 2.06µM, LASV entry inh 3.26µM
CC(C)(C)NC(=O)CN(C(=O)C1CSC(=O)C1)c1ccc2c(c1)OCCO2 (configuration not stated)	Shiga inhibitor 33.9, CHX counter 35.8
O=C(N/N=C\c1ccncc1)c1ccccc1O	none
C=CCNc1nc(-c2cc3ccccc3o2)cs1	MARV entry inh inconclusive, LASV entry inh 7.9µM, CHX counter 40
COc1ccccc1N1CCN(C2=NS(=O)(=O)c3ccccc32)CC1	MARV entry inh inconclusive, LASV entry inh inconclusive, CHX counter 12

Screens as filed in PubChem BioAssay.
